Here are results for 24 compounds from PubChem BioAssay (EPA / NIEHS).

The target of experiment [1] is Transcription factor E2F1 (Homo sapiens) (UniProt Q01094). Kind of experiment: ATG_E2F_CIS: Attagene CIS-FACTORIAL HepG2 Assay for human E2F Transcription Factor 1 (AID 2282935). As to conditions: HepG2 Attagene cis-reporter, E2F reporter RNA transcripts; actives raise or lower the signal. A digest of the protocol: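 Liver-derived HepG2 cells expressing transfected promoter-driven reporter units received test chemical for 24 hours. Signal gains or losses were fitted bidirectionally against DMSO.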

The nature of experiment [2]: ATG_E_Box_CIS: Attagene CIS-FACTORIAL HepG2 Assay for human Enhancer Box (E-box) (AID 2282936). As to conditions: HepG2 E-box cis-reporter transcription, actives raise or lower the signal. In a few lines:
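In this cell-based setup, HepG2 cells bearing transfected promoter-driven reporter units were exposed to chemicals for 24 h; reporter transcripts were amplified, 6-FAM-labelled, cut with HpaI and sized by capillary electrophoresis.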

The nature of experiment [3]: ATG_M_61_CIS: Attagene CIS-FACTORIAL HepG2 Assay for M61 Transcription Factor (Internal Marker) (AID 2282937). As to conditions: HepG2 Attagene CIS-FACTORIAL M61 internal marker reporter; actives raise or lower the signal. A digest of the protocol:
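Readout: fluorescent reporter mRNA fragments resolved by capillary electrophoresis after RT-PCR. Transiently transfected human HepG2 cells carried MRTU constructs reporting endogenous TF activity; 24 h chemical exposure; gain or loss of signal fitted relative to DMSO.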

Experiment [4] is described as follows: ATG_EGR_CIS: Attagene CIS-FACTORIAL HepG2 Assay for human Early Growth Response 1 (EGR1) (AID 2282938). As to conditions: HepG2 Attagene CIS-FACTORIAL EGR reporter mRNA; actives raise or lower the signal. A digest of the protocol:
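Read-out: fluorescent reporter-mRNA fragments resolved by capillary electrophoresis after RT-PCR, 24 h post-dose in transiently transfected HepG2. Endogenous transcription-factor activity reported via cis-element-regulated reporter units; gain or loss fitted relative to DMSO.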

Experiment [5] can be described thus: ATG_M_19_CIS: Attagene CIS-FACTORIAL HepG2 Assay for M19 Transcription Factor (Internal Marker) (AID 2282939). The settings on record: HepG2 Attagene CIS-FACTORIAL M19 internal marker reporter; actives raise or lower the signal. In a few lines: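 HepG2 cells transiently transfected with cis-regulated multiple reporter transcription units were dosed for 24 h; reporter mRNA was quantified by RT-PCR, 6-FAM primer-extension labelling, HpaI digestion and capillary electrophoresis, with bidirectional fitting against DMSO baseline.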

Experiment [6] in a line: ATG_ERE_CIS: Attagene CIS-FACTORIAL HepG2 Assay for Estrogen Response Element (ERE) (AID 2282940). The settings on record: HepG2 ERE cis-reporter, Attagene RNA transcript; actives raise or lower the signal. A digest of the protocol: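 HepG2 cells transiently transfected with cis-promoter-driven multiplexed reporter transcription units report endogenous TF activity. After 24 h compound exposure, reporter mRNA is quantified by RT-PCR with capillary electrophoresis fluorescence; bidirectional fitting versus DMSO baseline.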

Experiment [7] is described as follows: ATG_Ets_CIS: Attagene CIS-FACTORIAL HepG2 Assay for human Erythroblast Transformation Specific (ETS) (AID 2282941). The settings on record: HepG2 ETS cis-reporter transcription, actives raise or lower the signal. A digest of the protocol: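 RT-PCR/capillary electrophoresis fluorescence read-out of reporter mRNA; HepG2 transient multi-reporter transfection; 24 h compound exposure; gain or loss of signal fitted bidirectionally relative to DMSO.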

Experiment [8] has as its target Hepatocyte nuclear factor 3-beta (Homo sapiens) (UniProt Q9Y261). Kind of experiment: ATG_FoxA2_CIS: Attagene CIS-FACTORIAL HepG2 Assay for human Forkhead box A2 (FOXA2) (AID 2282942). The settings on record: HepG2 cis-reporter transcription factor activity, 24 h; actives raise or lower the signal. A digest of the protocol:
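Readout: fluorescent reporter transcripts resolved by capillary electrophoresis after RT-PCR. Transiently transfected HepG2, 24 h compound exposure, endogenous TF activity at cis promoter elements. Gain or loss of signal fitted relative to DMSO.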

Experiment [9] is described as follows: ATG_FoxO_CIS: Attagene CIS-FACTORIAL HepG2 Assay for human Forkhead box O (FoxO) (AID 2282943). As to conditions: HepG2 Attagene cis-reporter, FoxO element, mRNA; actives raise or lower the signal. A digest of the protocol: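 Read-out: fluorescence of 6-FAM-labelled reporter cDNA fragments resolved by capillary electrophoresis. Transiently transfected HepG2 cells were dosed for 24 h; activity fitted in both directions relative to DMSO controls.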

Experiment [10] can be described thus: ATG_GATA_CIS: Attagene CIS-FACTORIAL HepG2 Assay for human GATA Binding Protein (AID 2282944). The settings on record: HepG2 GATA cis-element reporter, Attagene multiplex mRNA; actives raise or lower the signal. In a few lines: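 HepG2 cells transiently transfected with multiplexed cis-element reporter units reflecting endogenous transcription factor activity; reporter mRNA measured after 24 h dosing by RT-PCR, 6-FAM labeling, HpaI digestion and capillary electrophoresis. Bidirectional fitting versus DMSO baseline.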

Each structure is given as a SMILES string. Activity calls are given as the source filed them. Rule for the calls: active = hit-call score of the fitted dose curve at least 0.9, where 1 is the maximum; inactive = score below 0.9.

Chain of Hepatocyte nuclear factor 3-beta (Homo sapiens) (Q9Y261 whole entry, looked up): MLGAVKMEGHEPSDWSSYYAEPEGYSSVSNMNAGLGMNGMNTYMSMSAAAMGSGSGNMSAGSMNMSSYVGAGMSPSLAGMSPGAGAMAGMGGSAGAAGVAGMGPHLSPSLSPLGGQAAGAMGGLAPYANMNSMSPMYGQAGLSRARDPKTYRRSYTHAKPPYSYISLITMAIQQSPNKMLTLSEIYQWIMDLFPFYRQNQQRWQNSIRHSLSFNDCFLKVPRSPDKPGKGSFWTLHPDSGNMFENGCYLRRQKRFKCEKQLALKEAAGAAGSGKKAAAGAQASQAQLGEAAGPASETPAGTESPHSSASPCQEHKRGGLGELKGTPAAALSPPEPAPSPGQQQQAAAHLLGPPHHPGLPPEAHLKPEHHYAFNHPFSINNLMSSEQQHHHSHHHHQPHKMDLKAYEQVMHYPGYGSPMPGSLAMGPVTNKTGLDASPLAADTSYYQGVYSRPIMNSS
Chain of Transcription factor E2F1 (Homo sapiens) (Q01094 whole entry, looked up): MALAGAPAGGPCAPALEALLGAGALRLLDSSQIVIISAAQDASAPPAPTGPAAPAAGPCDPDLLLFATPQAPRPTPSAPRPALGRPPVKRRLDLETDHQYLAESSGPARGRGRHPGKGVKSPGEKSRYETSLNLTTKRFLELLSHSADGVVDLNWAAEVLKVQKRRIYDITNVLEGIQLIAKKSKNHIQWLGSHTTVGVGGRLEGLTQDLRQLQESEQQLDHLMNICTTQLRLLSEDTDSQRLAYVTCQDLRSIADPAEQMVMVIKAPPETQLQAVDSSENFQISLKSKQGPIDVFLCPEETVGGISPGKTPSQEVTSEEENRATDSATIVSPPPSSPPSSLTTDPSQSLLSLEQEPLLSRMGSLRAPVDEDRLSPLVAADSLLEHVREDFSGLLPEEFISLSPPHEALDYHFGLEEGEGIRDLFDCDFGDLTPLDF

With `OCC1CO1` (stereo unspecified), the result in experiment [1], in experiment [2], in [3], in [4], in [5] and in experiment [6] was inactive. The compound was classed as inactive in [7], in experiment [8], in experiment [9] and in experiment [10].
In the case of `CCN(CC)c1ccccc1`, the compound was classed as inactive in experiment [1], in [2], in experiment [3], in [4], in experiment [5] and in experiment [6]. Further, the compound was classed as inactive in [7], in [8], in experiment [9] and in [10].
`OCC(F)(F)OC(F)(F)C(F)(F)OC(F)(F)C(F)(F)OC(F)(F)CO`: the compound was classed as inactive in [1], in [2], in experiment [3], in experiment [4], in experiment [5] and in [7]. The outcome in experiment [8], in [9] and in experiment [10] was inactive. In addition, the AC50 (in general, the concentration giving half of the maximal activity seen) in [6] was 0.506 µM (active).
As to `CC(C)(C)N(NC(=O)c1ccc(Cl)cc1)C(=O)c1ccccc1`, the call in experiment [1], in experiment [2], in experiment [3], in experiment [4], in [5] and in experiment [6] was inactive. The call in experiment [7], in experiment [8], in experiment [9] and in [10] was inactive.
Consider `CC(C)(C)c1ccc(O)cc1`, for which the compound was classed as inactive in experiment [1], in [2], in experiment [3], in experiment [4], in experiment [5] and in experiment [7]. Further, the call in experiment [8], in [9] and in experiment [10] was inactive. In addition, the concentration at half-maximal activity (AC50) in experiment [6] was 3.14 µM (active).
As to `C/C(=N\NC(=O)Nc1cc(F)cc(F)c1)c1ncccc1C(=O)O`, the compound was called inactive in [1], in experiment [2], in experiment [3], in [4], in [5] and in experiment [6]. The call in experiment [7], in experiment [8], in experiment [9] and in experiment [10] was inactive.
`CCCCc1ccccc1`: the call in experiment [1], in experiment [2], in experiment [3], in experiment [4], in experiment [5] and in [6] was inactive. Besides, the compound was classed as inactive in [7], in experiment [8], in [9] and in experiment [10].
For the compound `CCCCCCCc1ccc(O)cc1`, the compound was called inactive in [1], in experiment [2], in [3], in experiment [4], in experiment [5] and in experiment [7]. Besides, the call in experiment [8], in experiment [9] and in [10] was inactive. The AC50 in [6] is 3.89 µM (active) [middle of 4 runs].
On to `O=C(O)CF`, for which the outcome in experiment [1], in experiment [2], in experiment [3], in experiment [4], in [5] and in experiment [6] was inactive. For the same compound, the compound was classed as inactive in experiment [7], in experiment [8], in [9] and in [10].
On to `CC(=O)c1ccc(-c2ccccc2)cc1`, for which the outcome in [1], in [2], in experiment [3], in experiment [4], in [5] and in [7] was inactive. The result in experiment [8], in experiment [9] and in [10] was inactive. Further, the AC50 in [6] is 6.56 µM (active).
As to `C=CC(=O)OCC(F)(F)C(F)F`, the compound was classed as inactive in [1], in experiment [2], in experiment [4], in experiment [5], in experiment [6] and in experiment [7]. For the same compound, the outcome in experiment [8], in experiment [9] and in [10] was inactive.
Take `Cc1cc(C)c(C(=O)P(=O)(c2ccccc2)c2ccccc2)c(C)c1`: the compound was classed as inactive in experiment [1], in experiment [7], in [8] and in experiment [9]. Further, the AC50 in experiment [2] was 54.9 µM (active); in experiment [4], 41.3 µM (active); in [5], 61.5 µM (active); in experiment [6], 8.69 µM (active); in [10] it was 54.9 µM (active).
On to `c1ccc2c(c1)Nc1ccccc1S2`, for which the call in experiment [1], in experiment [2], in [4], in experiment [5], in [7] and in [8] was inactive. The call in experiment [9] and in experiment [10] was inactive. The concentration at half-maximal activity (AC50) in experiment [6] was 16.2 µM (active).
Consider `c1cc2c3c(cccc3c1)CC2`, for which the outcome in [1], in experiment [2], in experiment [4], in experiment [5], in [6] and in experiment [7] was inactive. Further, the call in experiment [8], in experiment [9] and in experiment [10] was inactive.
For the compound `CC(O)C#N` (stereo unspecified), the compound was called inactive in [1], in experiment [2], in experiment [4], in [5], in [6] and in [7]. In addition, the result in experiment [8], in experiment [9] and in experiment [10] was inactive.
As for `O=C(O)C(Cl)Cl`, the compound was called inactive in experiment [1], in [2], in experiment [4], in experiment [5], in experiment [6] and in experiment [7]. The outcome in [8], in experiment [9] and in [10] was inactive.
On to `O=c1ssc(Cl)c1Cl`, for which the compound was called inactive in experiment [1], in experiment [2], in experiment [5], in experiment [6], in experiment [8] and in experiment [9]. Further, in experiment [10], the compound was classed as inactive. Moreover, the AC50 in [4] was 60.3 µM (active); in [7], 52.1 µM (active).
With `CCOS(=O)(=O)OCC`, the call in [1], in experiment [2], in [4], in experiment [5], in experiment [6] and in experiment [7] was inactive. Besides, the result in experiment [8], in experiment [9] and in experiment [10] was inactive.
Take `CCCCc1ccc(O)cc1`: the call in experiment [1], in experiment [2], in [4], in experiment [5], in experiment [7] and in experiment [8] was inactive. In addition, the compound was called inactive in experiment [9] and in experiment [10]. Moreover, in experiment [6], the half-maximal activity concentration (AC50) is 7.43 µM (active).
As for `CC1(C)CN=C(NN=C(/C=C/c2ccc(C(F)(F)F)cc2)/C=C/c2ccc(C(F)(F)F)cc2)NC1`, the call in [1], in [4], in experiment [5], in experiment [7], in experiment [9] and in [10] was inactive. In addition, the AC50 in experiment [2] is 13.7 µM (active); in experiment [6], 0.303 µM (active); in [8] it was 11.1 µM (active).
Take `CCOC(=O)c1ccccc1N`: the compound was classed as inactive in experiment [1], in experiment [2], in experiment [4], in experiment [5], in [6] and in experiment [7]. For the same compound, the result in experiment [8], in experiment [9] and in [10] was inactive.
For the compound `Oc1ccc(I)cc1`, the compound was called inactive in [1], in experiment [2], in experiment [4], in experiment [5], in experiment [7] and in experiment [8]. The compound was called inactive in experiment [9] and in [10]. Besides, the concentration at half-maximal activity (AC50) in experiment [6] is 23.7 µM (active).
For `C=C(C)C(=O)OCC1CO1` (stereo unspecified), the compound was classed as inactive in experiment [1], in experiment [2], in experiment [4], in experiment [5], in [6] and in experiment [7]. Further, the compound was called inactive in [8], in experiment [9] and in experiment [10].
`Nc1cc2c3c(c1)C(c1ccccc1)=N[C@@H](NC(=O)c1cccnc1)C(=O)N3CC2`: the outcome in experiment [1], in experiment [2], in [4], in experiment [5], in experiment [6] and in [7] was inactive. Moreover, the compound was classed as inactive in [8], in experiment [9] and in experiment [10].
